# Shown are actives, neighbours in structure and some others; about 1.1% of the full set was active somewhere.
# HTR5A ag = counter-screen for OPRM1-OPRD1 agonists: human HTR5A agonism; P47898; HTR5A agonist assay, luminescence, cell-based; activation, % at 9.3 µM; 0.61% of 340,000 active; in the data active = activation mostly above about 9.5%, no sharp cut-off; inactive = mostly below about 7.6%;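 note: 0% = cells with vehicle only and 100% = reference agonist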
# OPRM1-OPRD1 ag = agonists of human mu-delta opioid receptor heterodimerization. P35372+P41143. 0.3% of 340,000 active. AID 504326. cells, OPRM1-OPRD1 heterodimerization, luminescence. activation, % at 9.3 µM;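 note: 0% = vehicle-treated cells and 100% = reference agonist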
# Target sequence (P35372 whole entry, looked up): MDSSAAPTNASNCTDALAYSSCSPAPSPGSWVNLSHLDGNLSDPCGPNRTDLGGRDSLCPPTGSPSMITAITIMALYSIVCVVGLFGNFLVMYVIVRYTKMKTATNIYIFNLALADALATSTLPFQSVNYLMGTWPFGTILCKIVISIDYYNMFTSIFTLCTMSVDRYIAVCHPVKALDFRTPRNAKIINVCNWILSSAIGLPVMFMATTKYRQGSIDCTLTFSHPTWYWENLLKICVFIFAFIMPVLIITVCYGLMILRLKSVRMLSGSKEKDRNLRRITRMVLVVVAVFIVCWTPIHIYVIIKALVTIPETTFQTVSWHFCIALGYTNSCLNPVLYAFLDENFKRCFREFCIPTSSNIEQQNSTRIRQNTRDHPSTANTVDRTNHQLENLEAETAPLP
# Target sequence (P41143 whole entry, looked up): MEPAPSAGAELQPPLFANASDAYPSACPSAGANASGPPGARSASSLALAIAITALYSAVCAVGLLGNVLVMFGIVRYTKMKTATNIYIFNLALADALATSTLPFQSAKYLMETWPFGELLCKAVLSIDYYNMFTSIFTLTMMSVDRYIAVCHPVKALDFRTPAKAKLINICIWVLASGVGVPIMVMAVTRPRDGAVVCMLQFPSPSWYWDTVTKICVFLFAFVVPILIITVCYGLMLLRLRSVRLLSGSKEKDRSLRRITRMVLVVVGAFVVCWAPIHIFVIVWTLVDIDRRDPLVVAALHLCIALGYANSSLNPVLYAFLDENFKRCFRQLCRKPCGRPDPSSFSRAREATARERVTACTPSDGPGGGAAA
# HTR5A inv ag = inverse agonist of human HTR5A in OPRM1-OPRD1 counter-screen; inhibition, % at 9.3 µM; P47898; AID 504634; HTR5A cell line, luminescence, inverse agonism; 0.083% of 340,000 active; in the data active = inhibition mostly above about 23%, no sharp cut-off; inactive = mostly below about 18%;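 note: 0% = cells with DMSO and 100% = no-cell wells with DMSO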
# OPRM1-OPRD1 inv = mu-delta opioid heterodimer inverse agonism; P35372+P41143; cell-based MOR-DOR heterodimer luminescence; inhibition, % at 9.3 µM; 0.21% of 340,000 active; AID 504357; in the data active = inhibition above about 22%, passing the limit was not always enough;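 note: 0% = cells with DMSO and 100% = wells without cells with DMSO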
# MOR-DOR ag conf = confirmation of human OPRM1-OPRD1 heterodimerization agonists | shares compounds with OPRM1-OPRD1 ag | cells, MOR-DOR heterodimerization, luminescence complementation | activation, % at 9.3 µM | 45% of 830 active | AID 504904;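 note: 0% = vehicle-treated cells and 100% = reference agonist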
# HTR5A ag counter = counter-screen for OPRM1-OPRD1 agonists: human HTR5A agonism. 8% of 830 active. AID 504905. activation, % at 9.3 µM. HTR5A agonist counterscreen, cell luminescence. shares compounds with OPRM1-OPRD1 ag; in the data active = activation above about 17%;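 note: 0% = vehicle-treated cells and 100% = reference agonist response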
# * = called active by the depositor; / = no result given; ! = not active in a repeat. Cut-off read from the data, not from the text of the source, unless noted: active = activation above about 18%; inactive = the rest.
SMILES,HTR5A ag,OPRM1-OPRD1 ag,HTR5A inv ag,OPRM1-OPRD1 inv,others
C[C@]12CCC3C(CC[C@H]4C[C@@H](O)CC[C@]34C)[C@H]1C=CC2=O (stereo partly drawn),-4,0,14,0,
CC12CC[C@H]3[C@@H](CCC4(O)C[C@H](O)CCC34/C=N/NC(=O)Cc3ccccc3)C1(O)CCC2C1=CC(=O)OC1 (stereo partly drawn),7,2,-18,-11,
CC(=O)OC1CCC2(C)C(CC(=O)C3C2CCC2(C)C(OC(C)=O)CCC32)C1 (stereo not drawn),3,0,-11,2,
Cc1ccc(C(=O)Nc2ccc(Cl)cc2C(=O)c2ccccc2)cc1,11*,7,-39,-43,
N=c1c[n+](CC23CC4CC(CC(C4)C2)C3)[n-]o1,4,24*,-4,-109,MOR-DOR ag conf=36*;HTR5A ag counter=2
C[C@]12CC[C@H](O)C[C@H]1CC[C@@H]1[C@@H]2C[C@@H](O)[C@]2(C)[C@@H](C3=CC(=O)OC3)CC[C@]12O,34*,69*,-63,-385,MOR-DOR ag conf=40*;HTR5A ag counter=30*
CNC(C(=O)c1ccccc1)C(OC(C)C)c1ccc(Cl)cc1 (stereo not drawn),8,5,2,-29,
COc1ccc2c(c1O)-c1c(OC)c(OC)cc3c1[C@H](C2)N(C)CC3,-4,0,-5,2,
CC12CN3CN(C1)CC(c1ccccc1)(C3)C2=O,8,-1,-21,6,
Cc1cc(C)cc(N2C(=O)NC(=O)/C(=C\c3cccn3-c3ccc(Cl)cc3)C2=O)c1,14*,1,-51,-7,
CCN(c1ccc(C(O)(C(=O)OC)C(F)(F)F)cc1)S(=O)(=O)c1ccc(C)cc1 (stereo not drawn),1,2,3,-12,
CC(=O)OC1CC(OC2C(O)CC(OC3C(O)CC(OC4CCC5(C)C(CCC6C5CCC5(C)C(C7=CC(=O)OC7)CCC65O)C4)OC3C)OC2C)OC(C)C1OC1OC(CO)C(O)C(O)C1O (stereo not drawn),37*,68*,-146,-349,
C=C1C(=O)OC2CC(C)C3C=CC(=O)C3(C)C(O)C12 (stereo not drawn),-4,-3,15,14,
COC(=O)C1=C(c2cccc(C#N)c2)C[C@@H]2CC[C@H]1N2C(=O)NCCOc1ccccc1,2,-1,-13,7,
CN1CCN(Cc2ccccc2Sc2ccccc2)CC1,0,-1,7,3,
Cc1ccc(-n2c(O)c(C=NCCN3CCNCC3)c(=O)[nH]c2=S)cc1,-1,-1,2,5,
CCNC(=O)NNC(=O)C1CC(c2cccnc2)=NO1 (stereo not drawn),9,-1,-3,7,
CC(=O)O[C@H]1[C@H]2O[C@]23[C@@H]2CC[C@]4(O)C[C@@H](O)CC[C@]4(C)C2CC[C@]3(C)[C@H]1c1ccc(=O)oc1 (stereo partly drawn),33*,75*,-111,-406,MOR-DOR ag conf=301*;HTR5A ag counter=2
CCN(CC)c1ccc(/C=N/c2sc3c(c2C#N)C2CCN3CC2)c(O)c1,-3,-8,11,42*,
COc1ccc2c(c1)NP(=S)(c1ccccc1)N2C (stereo not drawn),1,19*,-3,-100,MOR-DOR ag conf=4;HTR5A ag counter=9
COc1ccc(C(=O)N/N=C/C23CC[C@@H](O)CC2(O)CC[C@@H]2[C@@H]3CCC3(C)C(C4=CC(=O)OC4)CCC23O)cc1 (stereo partly drawn),30*,34*,19,-169,
CN(C)c1ccc(C(=O)N/N=C/C23CC[C@@H](O)CC2(O)CC[C@@H]2[C@@H]3CCC3(C)C(C4=CC(=O)OC4)CCC23O)cc1 (stereo partly drawn),35*,59*,6,-301,
CC12CC[C@H]3[C@@H](CCC4(O)C[C@H](O)CCC34/C=N/NC(=O)c3ccccc3[N+](=O)[O-])C1(O)CCC2C1=CC(=O)OC1 (stereo partly drawn),11*,21*,-38,-96,MOR-DOR ag conf=3;HTR5A ag counter=10
Cc1cc(N2CCN(C)CC2)nc2ccccc12,9.1*,0,-34,1,
O=C1C=C2C=C[C@@H]3CC2(O1)[C@H]1CCCCN31,-2,-2,0,13,
SMILES,HTR5A ag,OPRM1-OPRD1 ag,HTR5A inv ag,OPRM1-OPRD1 inv,others
FC(F)(F)c1ccccc1NC1=NCCCS1,-4,0,11,1,
CCCN1CCc2cccc3c2[C@H]1Cc1ccc(O)c(O)c1-3,4,19*,-14,-101,MOR-DOR ag conf=20*;HTR5A ag counter=3
Cc1cc(C)cc(N2C(=O)NC(=O)/C(=C\c3cccn3-c3ccccc3)C2=O)c1,12,1,-23,-7,
Cc1ccc(-n2cc(CNC(C)Cc3cnccn3)c(-c3cccc(C)c3)n2)cc1 (stereo not drawn),1,42*,-3,-220,MOR-DOR ag conf=16;HTR5A ag counter=10
COC1C(O)C(C)OC(OC2CCC3(C)C(CCC4C3C(O)CC3(C)C(C5=CC(=O)OC5)CCC43O)C2)C1O (stereo not drawn),31*,85*,-120,-374,MOR-DOR ag conf=28*;HTR5A ag counter=0
c1ccc(NC2=NCCS2)cc1,7,-1,-23,5,
Cc1nc2ccccc2c(=O)n1-c1ccc(Br)cc1[N+](=O)[O-],0,3,-1,-20,
CC1(C)CN=C(Nc2ccccc2C(F)(F)F)S1,11*,-2,0,14,
CC1(O)CCC2C3CCC4=CC(=O)CCC4(C)C34OC4CC21C (stereo not drawn),0,-4,1,20,
COc1cc(OC)c(OC)cc1CN1CCN(C(=O)Cc2ccccc2)CC1,0,1,-1,-5,
NC(=Nc1ccccc1)NN=Cc1c[nH]c2ccccc12,13*,1,-49,-5,
CCC1CCCCN1P(=O)(c1ccc(C)o1)C(C)(C)C (stereo not drawn),3,-2,-16,12,
NCCc1c[nH]c2ccccc12,50*,2,-7,-11,
COCCCn1c(N)c(C(=O)OCCOC)c2nc3ccccc3nc21,-3,-5,7,20,
O=P(O)(O)C12CC3CC(CC(C3)C1)C2,4,-1,-4,4,
C=CCN1C[C@@H](C)N(C(c2ccc(C(=O)N(CC)CC)cc2)c2cccc(OC)c2)C[C@@H]1C (stereo partly drawn),-1,/,-21,/,HTR5A ag counter=-1
CC1(C)C[C@H]2C=C(C=O)[C@]3(C=O)C[C@]3(C)[C@H]2C1,42*,11,1,-61,
CC(=O)OC1CC(OC2C(O)CC(OC3C(O)CC(OC4CCC5(C)C(CCC6C5CC(O)C5(C)C(C7=CC(=O)OC7)CCC65O)C4)OC3C)OC2C)OC(C)C1OC1OC(CO)C(O)C(O)C1O (stereo not drawn),26*,69*,-95,-373,MOR-DOR ag conf=14;HTR5A ag counter=1
Cc1ccc2[nH]c(C)c(CCNCc3ccco3)c2c1,-1,0,5,-2,
C[C@]12CC[C@H]3C(CCC4(O)CC(O)CC[C@]34C=O)C1=CC[C@H]2c1ccc(=O)oc1 (stereo partly drawn),23*,67*,-82,-303,MOR-DOR ag conf=33*;HTR5A ag counter=23*
CC(=O)OC1C2CCC1C(N1CCCCC1)CC2 (stereo not drawn),-2,-2,0,12,
CC12CCC(O)CC1CCC1C2CCC2(C)C(C3=CC(=O)OC3)C(O)CC12O (stereo not drawn),33*,69*,-128,-304,
